The nature of experiment [1]: Viability qHTS for spleen associated tyrosine kinase inhibitor (SYKi) naive MV4-11 cells (AID 1963823). Also: nearly all actives have a fitted effect of over 40% in size. Conditions: MV4-11 AML viability, CellTiter-Glo luminescence, 72 h; series mostly up to 45 µM. An outline of the steps:
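qHTS, SYK inhibitor-naive MV4-11; 500 cells/well; 72 hr compound exposure, 37 C; CellTiter-Glo added, 10 min RT; luminescence read.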

Experiment [2] in a line: Viability qHTS for spleen associated tyrosine kinase inhibitor (SYKi) drug resistant MV4-11 cells (AID 1963824). Also: nearly all actives have a fitted effect of over 35% in size. Conditions: SYKi-resistant MV4-11 viability, CellTiter-Glo, 72 h; series mostly up to 45 µM. An outline of the steps: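 SYK-inhibitor-resistant MV4-11 AML cells were seeded at 500 per well onto compound and cultured 72 hours (37 °C, 5% CO2). CellTiter-Glo was then added, and after 10 min at room temperature, luminescence gave viability.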
For orientation: Quantitative high-throughput screening tests each substance at several concentrations.

Results filed as inconclusive are left out. The source made the active and inactive calls. Calls follow the shape of the dose curve; as a rule, active = well fitted cell-killing curve with a large enough effect; inconclusive = small, poorly fitted or top-dose-only effect, or effect the other way; inactive = no such curve, though single readings can be large or run the other way.
Potency is read from the fitted curve at half-maximal effect.

For `C=C1C(=O)O[C@H]2[C@H]1[C@@H](OC(=O)/C(C)=C\C)C[C@]1(C)O[C@@H]1[C@H]1O[C@H]1C(=C)[C@H]2O`, the Potency is 8.05 µM (active) in experiment [1] and 3.6 µM (active) in experiment [2].

Regarding `COC1OC(=O)C2=C1C1(C)CCCC(C)(C)C1CC2O` (stereo not given), the Potency entry in experiment [1] and in experiment [2] was “inactive” throughout.

Consider `CC[C@H](C)[C@H](NC(=O)[C@H]([C@@H](C)CC)N(C)C(C)=O)C(=O)N[C@H](C(=O)N[C@@H](CC(C)C)C(=O)[C@@]1(C)CO1)[C@@H](C)O`, for which the Potency in experiment [1] was 0.0058 µM (active); in experiment [2], 0.0073 µM (active).

Consider `COc1cc2ncnc(Nc3cccc(O)c3)c2cc1OC`, for which the results for the Potency in experiment [1] and in experiment [2] were 0.411 µM (active) and 0.651 µM (active), respectively.

Regarding `COC1=CC(=O)CC(C)C12Oc1cc(OC)cc(O)c1C2=O` (stereo not given), the Potency result in experiment [1] and in experiment [2] was “inactive” each time.

Consider `O=C1C=CC2OC(c3ccccc3)C(O)C2O1` (stereo not given), for which the figures for the Potency in experiment [1] and in experiment [2] were 6.51 µM (active) and 4.11 µM (active), respectively.

Regarding `O=C(Nc1ccn[nH]1)c1c(F)cccc1F`, the Potency result in experiment [1] and in experiment [2] was “inactive” in each case.

With `CC(=O)O[C@]1(C(C)=O)CC[C@H]2[C@@H]3CCC4=CC(=O)CCC4=C3[C@@H](c3ccc(N(C)C)cc3)C[C@@]21C`, the results for the Potency in experiment [1] and in experiment [2] were 25.9 µM (active) and 20.6 µM (active), respectively.

Take `CC(=O)OC1C=C(C(=O)O)C2(CO)CCC(C)C(C)(CCc3ccoc3)C2C1` (stereo not given): the Potency entry in experiment [1] and in experiment [2] was “inactive” throughout.

For `C[C@@H]1O[C@@H](O[C@H]2[C@H](OC(C#N)c3ccc(O)cc3)O[C@H](CO)[C@@H](O)[C@@H]2O)[C@H](O)[C@H](O)[C@H]1O` (stereo not given in full), the Potency entry in experiment [1] and in experiment [2] was “inactive” throughout.

With `Cc1cc(CNC(=O)c2cc(C(=O)NCc3ccc(F)c(C)c3)ncn2)ccc1F`, the Potency entry in experiment [1] and in experiment [2] was “inactive” each time.

Take `N#Cc1ccc(Nc2nc(-c3ccc(O)cc3O)cs2)cc1C(F)(F)F`: the Potency in experiment [1] is 5.17 µM (active); in experiment [2], 4.61 µM (active).

As to `O=C(Nc1ccc(S(=O)(=O)Nc2ccccc2Cl)c(Cl)c1)c1ccccn1`, the Potency result in experiment [1] was “inactive”. Moreover, the Potency in experiment [2] was 20.6 µM (active).

With `OC[C@@]1(O)CO[C@H](OC[C@H]2O[C@@H](OCCc3ccccc3)[C@H](O)[C@@H](O)[C@@H]2O)[C@@H]1O`, the Potency entry in experiment [1] and in experiment [2] was “inactive” in each case.

Consider `COc1cc2c(cc1OC)C(C(C(=O)N(CCc1ccc(OC)c(OC)c1OC)CCc1ccc(OC)c(OC)c1OC)c1ccccc1)=NCC2` (stereo not given), for which the Potency in experiment [1] is 15 µM (active); in experiment [2] it was 21.1 µM (active).

For `C/C(=C\CCC(C)CCO)C(=O)OC1(C)CCC2C(C(=O)O)=COC(OC3OC(CO)C(O)C(O)C3O)C21` (stereo not given), the Potency entry in experiment [1] and in experiment [2] was “inactive” in each case.

`C/C(=C\CCC(C)(O)c1ccc(C)cc1)C(=O)O` (stereo not given): the Potency entry in experiment [1] and in experiment [2] was “inactive” in each case.

On to `COc1c(O)cc2c(c1O)C(=O)O[C@H](C)[C@H]2O`, for which the Potency entry in experiment [1] and in experiment [2] was “inactive” each time.

`C=C1C(O)C[C@@H]2C(C(=O)O)=CO[C@@H](O[C@@H]3O[C@H](CO)[C@@H](O)[C@H](O)[C@H]3OC(=O)c3ccc(O)cc3)[C@H]12` (stereo not given in full): the Potency result in experiment [1] and in experiment [2] was “inactive” throughout.

Turning to `C=C1C2(C)CC3C4(C)C=CC(=O)OC(C)(C)C4CCC3(C)C1(C(=O)OC)C(=O)C(C)(O)C2=O` (stereo not given), in experiment [1], the Potency result was “inactive”. Besides, the Potency in experiment [2] is 0.224 µM (active).

The values are drawn from PubChem BioAssay (NCATS).
